# Assay results: the supplement of paper PMC8728848
# About 410 targets per protein were measured; listed, in parts, are those with the strongest signals and a random draw of the rest.
# What was measured:
# Experiment in all cases: glycan array binding signal (z-score within array); higher = stronger binding
# Details in all cases: glycan notation: IUPAC condensed, linker removed
# [1] = target: Fuc(a1-2)Gal(b1-3)GlcNAc(b1-3)[Gal(b1-4)GlcNAc(b1-6)]Gal(b1-4)Glc
# Summary of the method: (§1)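 Columns mapping to the same glycan were averaged after glycan names were converted to IUPAC-condensed notation. The data come from 3228 arrays in the Consortium for Functional Glycomics database, limited to those with an available protein sequence. Binding is reported as a within-array Z-score averaged across arrays of one protein sequence and across linkers.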
# [2] = target: Fuc(a1-2)Gal(b1-4)GlcNAc(b1-3)Gal(b1-4)GlcNAc
# Summary of the method: as §1
# [3] = target: Fuc(a1-2)Gal(b1-4)GlcNAc6S
# Summary of the method: as §1
# [4] = target: Fuc(a1-2)Gal(b1-4)[Fuc(a1-3)]GlcNAc(b1-2)[Fuc(a1-2)Gal(b1-4)[Fuc(a1-3)]GlcNAc(b1-4)]Man(a1-3)[Fuc(a1-2)Gal(b1-4)[Fuc(a1-3)]GlcNAc(b1-2)Man(a1-6)]Man(b1-4)GlcNAc(b1-4)GlcNAc
# Summary of the method: as §1
# [5] = target: Fuc(a1-2)[Gal(a1-3)]Gal(b1-4)GlcNAc
# Summary of the method: as §1
# [6] = target: Fuc(a1-3)[Gal(b1-4)]GlcNAc(b1-2)Man(a1-3)[Fuc(a1-3)[Gal(b1-4)]GlcNAc(b1-2)Man(a1-6)]Man(b1-4)GlcNAc(b1-4)GlcNAc
# Summary of the method: as §1
# [7] = target: Fuc(a1-3)[Gal(b1-4)]GlcNAc(b1-2)Man(a1-3)[Fuc(a1-3)[Gal(b1-4)]GlcNAc(b1-2)Man(a1-6)]Man(b1-4)GlcNAc(b1-4)[Fuc(a1-6)]GlcNAc
# Summary of the method: as §1
# [8] = target: Fuc(a1-3)[Gal(b1-4)]GlcNAc(b1-6)GalNAc
# Summary of the method: as §1
# Gal(a1-3)Gal = target: Gal(a1-3)Gal
# Summary of the method: as §1
# [9] = target: Gal(a1-3)Gal(b1-4)GlcNAc(b1-2)Man(a1-3)[Gal(a1-3)Gal(b1-4)GlcNAc(b1-2)Man(a1-6)]Man(b1-4)GlcNAc(b1-4)GlcNAc
# Summary of the method: as §1
# [10] = target: Gal(a1-3)[Gal(a1-4)]Gal(b1-4)GlcNAc
# Summary of the method: as §1
# Gal(a1-6)Glc = target: Gal(a1-6)Glc
# Summary of the method: as §1
# [11] = target: Gal(b1-3)GlcNAc(b1-2)[Gal(b1-3)GlcNAc(b1-6)]Man(a1-6)[Gal(b1-3)GlcNAc(b1-2)Man(a1-3)]Man(b1-4)GlcNAc(b1-4)GlcNAc
# Summary of the method: as §1
# [12] = target: Gal(b1-3)GlcNAc(b1-3)Gal(b1-3)GlcNAc
# Summary of the method: as §1
# [13] = target: Gal(b1-3)GlcNAc(b1-3)Gal(b1-4)GlcNAc(b1-3)Gal(b1-4)GlcNAc(b1-2)[Gal(b1-3)GlcNAc(b1-3)Gal(b1-4)GlcNAc(b1-3)Gal(b1-4)GlcNAc(b1-6)]Man(a1-6)[Gal(b1-3)GlcNAc(b1-3)Gal(b1-4)GlcNAc(b1-3)Gal(b1-4)GlcNAc(b1-2)Man(a1-3)]Man(b1-4)GlcNAc(b1-4)[Fuc(a1-6)]GlcNAc
# Summary of the method: as §1
# [14] = target: Gal(b1-3)GlcNAc(b1-3)Gal(b1-4)GlcNAc(b1-6)[Gal(b1-3)GlcNAc(b1-3)]Gal(b1-4)Glc
# Summary of the method: as §1
# [15] = target: Gal(b1-3)GlcNAc(b1-6)[Gal(b1-3)]GalNAc
# Summary of the method: as §1
# [16] = target: Gal(b1-3)[Neu5Ac(b2-6)]GalNAc
# Summary of the method: as §1
# [17] = target: Gal(b1-4)GlcNAc(b1-3)Gal(b1-4)GlcNAc(b1-3)Gal(b1-4)GlcNAc(b1-2)Man(a1-3)[Gal(b1-4)GlcNAc(b1-3)Gal(b1-4)GlcNAc(b1-3)Gal(b1-4)GlcNAc(b1-2)Man(a1-6)]Man(b1-4)GlcNAc(b1-4)GlcNAc
# Summary of the method: as §1
# [18] = target: Gal(b1-4)GlcNAc(b1-3)Gal(b1-4)GlcNAc(b1-3)Gal(b1-4)GlcNAc(b1-3)Gal(b1-4)GlcNAc(b1-3)Gal(b1-4)GlcNAc(b1-2)[Gal(b1-4)GlcNAc(b1-3)Gal(b1-4)GlcNAc(b1-3)Gal(b1-4)GlcNAc(b1-3)Gal(b1-4)GlcNAc(b1-3)Gal(b1-4)GlcNAc(b1-6)]Man(a1-6)[Gal(b1-4)GlcNAc(b1-3)Gal(b1-4)GlcNAc(b1-3)Gal(b1-4)GlcNAc(b1-3)Gal(b1-4)GlcNAc(b1-3)Gal(b1-4)GlcNAc(b1-2)Man(a1-3)]Man(b1-4)GlcNAc(b1-4)[Fuc(a1-6)]GlcNAc
# Summary of the method: as §1
# Gal(b1-4)GlcNAc6P = target: Gal(b1-4)GlcNAc6P
# Summary of the method: as §1
# Gal3S(b1-3)GalNAc = target: Gal3S(b1-3)GalNAc
# Summary of the method: as §1
# Gal3S(b1-4)Glc = target: Gal3S(b1-4)Glc
# Summary of the method: as §1
# [19] = target: Gal3S(b1-4)[Fuc(a1-3)]Glc6S
# Summary of the method: as §1
# Gal3S4S(b1-4)GlcNAc = target: Gal3S4S(b1-4)GlcNAc
# Summary of the method: as §1
# Gal3S6S(b1-4)GlcNAc = target: Gal3S6S(b1-4)GlcNAc
# Summary of the method: as §1
binder,measurement,setting,value
"Ovorubin (Pomacea canaliculata), J7I2T6 (protein) MFVATSLLLAIATLVVRASPHNYLIMDIEPPKSVSERDILNLLSPLQVKHSFRVTGSTRLLIVIRLDAQSYEKLDEITVPGKVEVIPAVNMADTMERCGVSWPRVELTDDNVTLFESESTLTDVTKEQLKAMLIGYGEHMSGLLQAHRFEYYQAAGATPHRHFVFVNSVPDEIEVFGREGVDIWGGPGEFVVKPQYVTRI",glycan array binding signal (z-score),[1],0.184
same,glycan array binding signal (z-score),[2],0.006
same,glycan array binding signal (z-score),[3],0.049
same,glycan array binding signal (z-score),[4],0.485
same,glycan array binding signal (z-score),[5],-0.498
same,glycan array binding signal (z-score),[6],0.055
same,glycan array binding signal (z-score),[7],-0.362
same,glycan array binding signal (z-score),[8],0.355
same,glycan array binding signal (z-score),Gal(a1-3)Gal,-0.576
same,glycan array binding signal (z-score),[9],0.572
same,glycan array binding signal (z-score),[10],7.96
same,glycan array binding signal (z-score),Gal(a1-6)Glc,-1.13
same,glycan array binding signal (z-score),[11],4.93
same,glycan array binding signal (z-score),[12],-0.763
same,glycan array binding signal (z-score),[13],2.9
same,glycan array binding signal (z-score),[14],-0.801
same,glycan array binding signal (z-score),[15],0.3
same,glycan array binding signal (z-score),[16],-0.862
same,glycan array binding signal (z-score),[17],0.387
same,glycan array binding signal (z-score),[18],2.67
same,glycan array binding signal (z-score),Gal(b1-4)GlcNAc6P,-0.461
same,glycan array binding signal (z-score),Gal3S(b1-3)GalNAc,0.802
same,glycan array binding signal (z-score),Gal3S(b1-4)Glc,-0.766
same,glycan array binding signal (z-score),[19],3.72
same,glycan array binding signal (z-score),Gal3S4S(b1-4)GlcNAc,9.33
same,glycan array binding signal (z-score),Gal3S6S(b1-4)GlcNAc,4.31
